Molecules are shown by their SMILES. The panel holds about 83,000 compounds, 20% with a hit somewhere; the sample as a whole holds those more often.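 Single-dose data. Exposure time 48 hours. Values below 10 considered active.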 Values without a mark were called inactive. The source made the active and inactive calls.

Some test systems named below: 786-0 renal; DU-145 prostate; K-562 leukemia; MALME-3M melanoma; RXF 393 renal; UACC-257 melanoma; SK-MEL-28 melanoma; SK-MEL-2 melanoma; EKVX NSCLC; SN12C renal; UO-31 renal; TK-10 renal; ACHN renal; CAKI-1 renal; A498 renal; CCRF-CEM leukemia; MOLT-4 leukemia; SR leukemia; RPMI-8226 leukemia; OVCAR-8 ovarian.
What all share (test): NCI-60 one-dose screen, 48 h (100 = growth as untreated, 0 = no growth, -100 = all killed)
What all share (conditions): 10 µM

For `COC(=O)CNC(=O)COc1c(OC)c(OC)cc2oc(-c3cccc(C(=O)Nc4ccc(Cl)cc4)c3)cc(=O)c12`, the growth in the experiment with 786-0 renal was -24.3% (active); in the experiment with DU-145 prostate it was 33.6%; in the experiment on K-562 leukemia, 50%; in the experiment on MALME-3M melanoma, -26.1% (active); in the experiment on RXF 393 renal it was 45.9%; in the experiment on UACC-257 melanoma, 58.7%. Besides, the growth in the experiment on SK-MEL-28 melanoma is 20.5%; in the experiment with SK-MEL-2 melanoma, 12.7%; in the experiment with EKVX NSCLC it was 64.1%; in the experiment with SN12C renal, 41%; in the experiment with UO-31 renal, 66.5%; with TK-10 renal, 130%. In addition, the growth was 47.2% in the experiment with ACHN renal; 55.8% in the experiment on CAKI-1 renal; 119% in the experiment on A498 renal; 94.7% in the experiment with CCRF-CEM leukemia; 88.6% in the experiment with MOLT-4 leukemia; 61.2% in the experiment with SR leukemia. Besides, the growth with RPMI-8226 leukemia was 53.7%; with OVCAR-8 ovarian it was -69% (active).

On to `Cc1ccc(S(=O)(=O)N2CCN(S(=O)(=O)c3oc(-c4ccccc4)nc3C#N)CC2)cc1`, for which the growth was 86.6% in the experiment on 786-0 renal; 85.6% in the experiment with DU-145 prostate; 66.1% in the experiment on K-562 leukemia; 92.7% with MALME-3M melanoma; 87.6% with RXF 393 renal; 73.3% in the experiment on UACC-257 melanoma. For the same compound, the growth in the experiment with SK-MEL-28 melanoma was 78.2%; with SK-MEL-2 melanoma it was 75%; in the experiment with EKVX NSCLC, 81.7%; with SN12C renal, 76.8%; with UO-31 renal, 61.7%; in the experiment on TK-10 renal, 77%. Moreover, the growth with ACHN renal was 69.4%; in the experiment on CAKI-1 renal it was 69.8%; with A498 renal, 88.4%; with CCRF-CEM leukemia, 75.7%; with MOLT-4 leukemia, 56.8%; in the experiment with SR leukemia, 31.4%. Moreover, the figures for the growth in the experiment with RPMI-8226 leukemia and with OVCAR-8 ovarian were 74.7% and 84.7%, respectively.

For `CCOC(=O)c1ccc(NC(=O)CSC(CC(=O)c2sc(Nc3ccccn3)nc2C)c2ccccc2F)cc1` (stereo not given), the growth with 786-0 renal was -12.5% (active); in the experiment on DU-145 prostate, 1.39% (active); in the experiment with K-562 leukemia, 5.79% (active); in the experiment on MALME-3M melanoma, 34.2%; with RXF 393 renal, -12.1% (active); with UACC-257 melanoma, 39%. In addition, the growth with SK-MEL-28 melanoma is 33.3%; in the experiment on SK-MEL-2 melanoma it was -31.2% (active); in the experiment on EKVX NSCLC it was 20.2%; with SN12C renal it was -14.8% (active); in the experiment on UO-31 renal, -2.98% (active); in the experiment on TK-10 renal, 28.7%. Moreover, the growth in the experiment on ACHN renal was 12.1%; in the experiment on CAKI-1 renal, 2.96% (active); with A498 renal, -1.49% (active); in the experiment with CCRF-CEM leukemia it was 3.92% (active); in the experiment with MOLT-4 leukemia, 11.5%; with SR leukemia, 4.27% (active). Moreover, the growth with RPMI-8226 leukemia was -14.2% (active); in the experiment on OVCAR-8 ovarian, -0.285% (active).

Regarding `COc1cc(C2CC(c3ccccc3)=Nc3c(N)nc(N)nc3N2)ccc1Oc1nc(NCCO)nc(N2CCOCC2)n1` (stereo not given), the growth in the experiment on 786-0 renal was 89.2%; with DU-145 prostate, 115%; with K-562 leukemia it was 91.3%; in the experiment on MALME-3M melanoma, 93.3%; with RXF 393 renal, 95.7%; in the experiment on UACC-257 melanoma it was 101%. Besides, the growth in the experiment on SK-MEL-28 melanoma was 100%; with SK-MEL-2 melanoma it was 99.7%; with EKVX NSCLC, 97.6%; in the experiment with SN12C renal, 94.8%; with UO-31 renal, 94.2%; with TK-10 renal, 110%. Besides, the growth in the experiment with ACHN renal is 103%; in the experiment with CAKI-1 renal it was 93.9%; with A498 renal, 113%; in the experiment with CCRF-CEM leukemia, 92.4%; in the experiment with MOLT-4 leukemia, 91.3%; in the experiment on SR leukemia, 66%. The growth in the experiment with RPMI-8226 leukemia was 104%; in the experiment with OVCAR-8 ovarian it was 102%.

Take `CCOc1ccc(/C=N/NC(=O)Cn2nc(Cc3ccc(OC)cc3)c3onc(C)c3c2=O)cc1`: the growth was -40.3% (active) in the experiment with 786-0 renal; 14.4% in the experiment on DU-145 prostate; 44.7% in the experiment with K-562 leukemia; -14.5% (active) in the experiment on MALME-3M melanoma; -65.6% (active) in the experiment on RXF 393 renal; 62.1% in the experiment on UACC-257 melanoma. Besides, the growth was 11.5% in the experiment with SK-MEL-28 melanoma; 55.9% in the experiment on SK-MEL-2 melanoma; 33.8% with EKVX NSCLC; -6.22% (active) with SN12C renal; 2.46% (active) in the experiment with UO-31 renal; 50.2% in the experiment on TK-10 renal. For the same compound, the growth is 13.1% in the experiment with ACHN renal; 5.68% (active) in the experiment on CAKI-1 renal; 48.2% in the experiment on A498 renal; 17.9% in the experiment on CCRF-CEM leukemia; 58.3% in the experiment with MOLT-4 leukemia; 29.8% in the experiment on SR leukemia. For the same compound, the growth is 67.9% with RPMI-8226 leukemia and 16.9% in the experiment on OVCAR-8 ovarian.

For `COc1ccc(-n2c(SCC(=O)NNS(=O)(=O)c3ccccc3)nc3ccc(Cl)cc3c2=O)cc1`, the growth in the experiment with 786-0 renal is 101%; in the experiment with DU-145 prostate, 113%; in the experiment on K-562 leukemia, 99.5%; with MALME-3M melanoma, 117%; with RXF 393 renal, 100%; in the experiment with UACC-257 melanoma, 117%. Further, the growth in the experiment on SK-MEL-28 melanoma is 98.3%; with SK-MEL-2 melanoma it was 100%; in the experiment on EKVX NSCLC, 95.6%; in the experiment on SN12C renal, 94.1%; with UO-31 renal it was 63.5%; in the experiment with TK-10 renal it was 109%. In addition, the growth with ACHN renal was -8.76% (active); in the experiment on CAKI-1 renal, 80.4%; in the experiment with A498 renal, 90%; in the experiment with CCRF-CEM leukemia, 108%; with MOLT-4 leukemia, 93.4%; with SR leukemia, 78.9%. In addition, the growth in the experiment on RPMI-8226 leukemia was 99%; in the experiment with OVCAR-8 ovarian, 101%.

In the case of `C#CCOc1cc(N(CC)CC)ccc1C(C(=O)NC(C)(C)C)N(C(=O)C1CCc2cc(F)ccc2O1)c1ccc(F)cc1F` (stereo not given), the growth with 786-0 renal is 53.9%; in the experiment with DU-145 prostate, 50.1%; in the experiment on K-562 leukemia, 18.3%; in the experiment on MALME-3M melanoma it was 62.1%; with RXF 393 renal, 64.6%; in the experiment with UACC-257 melanoma, 29.6%. Also, the growth is 62.8% in the experiment with SK-MEL-28 melanoma; -30.4% (active) in the experiment with SK-MEL-2 melanoma; 47.6% in the experiment with EKVX NSCLC; 47.1% in the experiment with SN12C renal; 27.7% in the experiment on UO-31 renal; 61.3% in the experiment with TK-10 renal. Besides, the growth in the experiment on ACHN renal is 24.7%; in the experiment on CAKI-1 renal it was 29.8%; in the experiment on A498 renal, 68.9%; in the experiment with CCRF-CEM leukemia, 39.7%; in the experiment with MOLT-4 leukemia, 6.84% (active); with SR leukemia, 26.6%. For the same compound, the values for the growth with RPMI-8226 leukemia and in the experiment with OVCAR-8 ovarian were 25.6% and 43.9%, respectively.

These data come from PubChem BioAssay (NCI).
